From PubChem BioAssay AID485349 (National Center for Advancing Translational Sciences (NCATS), 2010)
The campaign covered roughly 320,000 compounds. About 620 (0.19%) were called active. Calls follow the shape of the dose curve; as a rule, active = well fitted activation curve with a large enough effect; inconclusive = small, poorly fitted or top-dose-only effect; inactive = no such curve, though single readings can be large or run the other way. The list comes from a sample in which actives are over-represented; it also holds similar structures and randomly drawn compounds. Entries that show only a call come without a potency. Non-standard residues stand in square brackets, D forms with d. Residues, ends and D or L forms follow the SMILES beside them. ξ: configuration not given here. ξV = CC(C)C(N)C(=O)O

test: qHTS Assay for Identifying a Potential Treatment of Ataxia-Telangiectasia; conditions: F2112 A-T fibroblasts, KAP-1 phosphorylation AlphaLISA, neocarzinostatin DNA damage 30 min before lysis; series mostly up to 57.5 µM; also: nearly all actives have a fitted effect of over 45% in size
Outline: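 ATM-like activity read as KAP-1 phosphorylation via AlphaLISA donor/acceptor antibody pairs after lysis and 6 hr at 25C. Cells were ATM-null patient fibroblasts (F2112, hTERT), dosed 60 min, then exposed to the DSB inducer NCS for 30 min.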
Potency is read from the fitted curve at half-maximal effect.

Row | Structure (SMILES) | Potency
1 | CCOC(=O)CCCNC(=O)COC(=O)/C=C/c1ccc2c(c1)OCO2 | inactive
2 | O=C(OCCN=C1NS(=O)(=O)c2ccccc21)c1cccc([N+](=O)[O-])c1 | inactive
3 | O=C(c1ccccc1Cl)N(Cc1ccccc1F)N1C(=O)CCCC1=O | inactive
4 | O=C1OCCN1C(=O)[C@H]1[C@H](c2ccc(F)cc2)C(c2ccccc2)=NN1c1ccc(Br)cc1 | inactive
5 | COc1ccc2c(c1)c(=O)c(C(=O)c1ccc(Cl)cc1)cn2CC(=O)Nc1ccc(F)cc1 | inactive
6 | COc1ccc(N2CCC(CNC(=S)Nc3c(C)cccc3C)C2)cc1 (stereo not drawn) | 17.8 µM (active)
7 | O=C(c1ccccc1)N1N=C(c2ccccc2O)CC1c1ccc(Br)cc1 (stereo not drawn) | 17.8 µM (active)
8 | C#CCOCCOCCOCCNc1nc(N2CCN(C(=O)[C@H](CO)n3cc([C@@H](N)C(C)C)nn3)CC2)nc(N2CCN(C(=O)[C@H](CCC(=O)O)n3cc([C@@H](N)[C@H](C)CC)nn3)CC2)n1 | inactive
9 | C[C@@H]1CN([C@@H](C)CO)C(=O)c2cc(NC(=O)C3CC3)ccc2O[C@H]1CN(C)C | inactive
10 | COc1ccc2[nH]c3c(c2c1)CCN1C(=O)C(CC(=O)NCCc2ccccn2)C[C@H](C(=O)N2CCOCC2)[C@@]31C (stereo partly drawn) | inactive
11 | CC(C)(C)[Si](OCC[C@@H]1C[C@@]1(C)[C@@H](NP(=O)(c1ccccc1)c1ccccc1)c1ccccc1)(c1ccccc1)c1ccccc1 | inactive
12 | O=C1c2ccccc2[C@@H]2C[C@@H](O)[C@H](Nc3ccccc3Cl)CCN12 | inactive
13 | O=C(Nc1ccccc1N1CCN(C(=O)c2ccccc2)CC1)c1ccco1 | inactive
14 | OCCC1CN(Cc2cccn2-c2nccs2)CCN1CCc1ccccc1 (stereo not drawn) | inactive
15 | Cc1cccc(CN2CCN(Cc3cnn(-c4ccccc4F)c3)CC2CCO)n1 (stereo not drawn) | inactive
16 | CC(C)C[C@H](CO)Nc1nc(N(C)c2cccc(Cl)c2)c2ncn(C(C)C)c2n1 | inactive
17 | C/C=C(/C)C(=O)Nc1cccc(C2=NOC3(C2)C[C@@H](C(N)=O)N(C(=O)C2(C)CC2)C3)c1 (stereo partly drawn) | inactive
18 | Cc1cc(C)c2nc(N(CCN(C)C)C(=O)/C=C/c3cccs3)sc2c1 | inactive
19 | COC(=O)c1cc2occc2n1Cc1nc(-c2ccccc2C)oc1C | inactive
20 | CN(Cc1ccccc1)C(=O)COC(=O)/C=C/c1ccc2c(c1)OCO2 | inactive
21 | O=C(CNCc1cccs1)Nc1cc(S(=O)(=O)N2CCCC2)ccc1Cl | 3.16 µM (active)
22 | COCc1cc(C)nc2sc3c(=O)n(-c4cccc5ccccc45)nnc3c12 | inactive
23 | C=C(C)C(=O)O[C@H]1C/C(C)=C\C(=O)/C=C(\C)[C@H](O)[C@@H]2OC(=O)C(=C)[C@@H]21 | 39.8 µM (active)
24 | COc1ccc(C2CC(c3cccs3)=NN2c2ccc(F)cc2)cc1OC (stereo not drawn) | 25.1 µM (active)

Row | Structure (SMILES) | Potency
25 | O=C(NCC1CCCO1)/C(=C\c1ccco1)NC(=O)c1ccccc1 (stereo not drawn) | inactive
26 | CC[C@]12c3[nH]c4ccc(Cl)cc4c3CCN1C(=O)[C@@H](CC(=O)NCCCOC)C[C@@H]2C(=O)N1CCN(C(=O)c2ccco2)CC1 | inactive
27 | O=S(=O)(NC1CCN(S(=O)(=O)c2ccc3c(c2)OCCO3)CC1)c1c(F)cccc1F | inactive
28 | CCN(CC)C(=O)CSc1ncnc2c1cnn2-c1ccccc1 | inactive
29 | c1ccc2c(CCN3CCNC[C@H]3Cc3cccc4ccccc34)cccc2c1 | inactive
30 | O=C(NC1CC1)c1ccc(-c2ccccc2)cc1 | inactive
31 | Cc1ccc(CNC(=O)Cc2cn(C)c3ccccc23)cc1 | inactive
32 | CN(C(=O)COC(=O)c1cc(=O)[nH]c2ccccc12)C1CCCCC1 | inactive
33 | COc1ccc(NC(=S)NCCN2CCC(C)CC2)cc1 | inactive
34 | CC(C)Sc1ncnc2c1cnn2-c1ccccc1 | 39.8 µM (active)
35 | COc1ccc(C2CC(c3cccs3)=NN2c2nc(C)c(C(C)=O)s2)cc1OC (stereo not drawn) | inactive
36 | CC[C@@H]1Cc2cc(O)ccc2C2=C1c1ccc(O)cc1C[C@H]2CC | inactive
37 | COc1ccccc1N1N=C(c2cccs2)CC1c1ccccc1 (stereo not drawn) | 15.8 µM (active)
38 | CC[C@]12c3[nH]c4cc(CCC(=O)N(C)C)ccc4c3CCN1C(=O)[C@@H](CC(=O)NCCCN(C)C)C[C@@H]2C(=O)N1CCN(C(=O)c2ccco2)CC1 | inactive
39 | CC(=O)NC(C(=O)NCC(N)=O)C(C)C (stereo not drawn) (Ac-[ξV]-Gly-NH2) | inactive
40 | CCn1ccnc1CN(C)Cc1nc(-c2ccc3c(c2)OCO3)no1 | inactive
41 | O=c1o[nH]c(-c2ccccc2)c1N=Nc1c(F)cccc1Cl | inactive
42 | CC1CC(C)(C)n2c(O)c(N=NC(N)=S)c3cccc1c32 (stereo not drawn) | 12.6 µM (active)
43 | COc1ccc2sc(-c3ccc(N(C)C)cc3)c(-c3ccc4cc[nH]c4c3)c2c1 | inactive
44 | CC(Sc1ncnc2c1cnn2-c1ccccc1)C(=O)Nc1ccc(N2CCOCC2)cc1 (stereo not drawn) | inactive
45 | Cc1ccc(C(=O)N/C(=C/c2cccs2)C(=O)N2CCCCC2)cc1 | inactive
46 | CN(C)CCCNC(=O)c1cc(C(=O)Cc2ccc(Cl)cc2)c[nH]1 | inactive
47 | O=C(COC(=O)Cn1cnc2ccccc2c1=O)NCc1ccccc1Cl | inactive
48 | O=C(Nc1ccccc1C(=O)N1CCCCC1)c1ccco1 | inactive
